Source: PubChem
Compounds with a hit are over-represented: about 1.2% of the library has one in this group of screens.
Mac1 fbg enh = CD11b/CD18-fibrinogen binding enhancement; K562 CD11b/CD18 adhesion to fibrinogen, ATPlite luminescence; activation, % at 10 µM; 0.07% of 93,000 active;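 active = 10 µM primary screen giving 50% or more activity, confirmed by 40% or more on retest at that dose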
MRP reversal = MRP-mediated drug resistance reversal. H69AR cells + 2 uM doxorubicin, CellTiter-Glo, 72 h. differential viability (reversal), % at 10 µM. 0.04% of 85,000 active;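 active = viability drop by adding the cancer drug above about 55%, with treated viability meeting a 40% cutoff, limit read from the data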;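 note: larger differential means the compound sensitizes cells more to doxorubicin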
Phagocytosis inh = macrophage phagocytosis inhibition; 0.07% of 110,000 active; AID 1029; inhibition, % at 5 µM; J774A.1 macrophage IgG-bead phagocytosis, imaging;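 active = inhibition above the mean of the plate negative controls plus 5 SD, cut at about 13% in these data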;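 note: phagocytic index as fraction of beads internalized from green versus red external bead signal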
Mac1 fbg inh = inhibitors of human CD11b/CD18 binding to fibrinogen; AID 1497; 0.54% of 93,000 active; inhibition, % at 10 µM; K562 CD11b/CD18 adhesion to fibrinogen, ATPlite luminescence; Mn2+ added to activate the integrin; P05107+P11215;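 active = primary inhibition of 50% or more at 10 µM, then 40% or more on retest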
MRP-1 activ = MRP-1 activation | AID 799 | viability increase, % at 10 µM | H69AR cells + doxorubicin, viability rescue, CellTiter-Glo | 0.61% of 140,000 active;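 active = viability gain under doxorubicin at or above a set limit, the compound median plus 3 SD, cut at about 4.7% in these data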;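 note: MRP-1 overexpressing cells given doxorubicin 25 µM after compound pretreatment; 18-22 h compound pretreatment then 72 h with doxorubicin before readout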
Smad3 FoxH1 inh = blocks human Smad3 binding to FoxH1 peptide. AID 630. inhibition, % at 25 µM. P84022. 0.29% of 88,000 active. TR-FRET Smad3/Dy647-FoxH1 peptide binding, europium anti-His;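 active = compounds that reduce the energy-transfer binding signal between the protein and its labelled peptide by more than half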
Of the large screens only hits and unclear results are named; the others gave an inactive call; ! = not active in a repeat.

Cc1ccc(Cn2c(SCC(=O)N/N=C/c3ccc(C)o3)nc3ccccc32)cc1	MRP-1 activ 4.7 (no result: MRP reversal, Phagocytosis inh, Smad3 FoxH1 inh)
CCCc1cc(C(=O)Nc2c(C)n(C)n(-c3ccccc3)c2=O)no1	none
CCCN1C(=O)/C(=N\OCC(=O)Nc2ccc(C(C)C)cc2)c2ccccc21	MRP-1 activ 6.5 (no result: Mac1 fbg enh, MRP reversal, Mac1 fbg inh, Smad3 FoxH1 inh)
Nc1ncnc2c1ncn2[C@H]1O[C@@H](C(=O)O)[C@H](O)[C@H]1O	none (no result: Mac1 fbg enh, MRP reversal, Phagocytosis inh, Mac1 fbg inh, MRP-1 activ)
O=C(CN1C(=O)/C(=C\C=C\c2ccccc2)SC1=S)Nc1ccc(F)cc1	none (no result: Mac1 fbg enh, MRP reversal, Mac1 fbg inh, Smad3 FoxH1 inh)
CC1=CC(C)(C)Nc2ccc(C)cc21	Smad3 FoxH1 inh 73
COC(=O)c1[nH]c2c(c1C)C(=O)CCC2	none (no result: Mac1 fbg enh, Phagocytosis inh, Mac1 fbg inh)
CC(C)Cc1nc2oc3c(N4CCN(C)CC4)ncnc3c2c2c1CCCC2	none
CC1CC(C)CN(S(=O)(=O)c2ccc(C(=O)Nc3nnc(-c4cccs4)o3)cc2)C1 (stereo unspecified)	none
N#C/C(=C\N1CCNC1=S)C(=O)c1ccc2ccccc2c1	none (no result: Mac1 fbg enh, MRP reversal, Phagocytosis inh, Mac1 fbg inh, MRP-1 activ)
Cc1cc(C)n(CCC(=O)N/N=C/c2ccccc2O)n1	MRP-1 activ 5.6 (no result: MRP reversal, Smad3 FoxH1 inh)
COc1ccc(OC)c2[nH]c(=O)c(CCNC(=O)c3ccc(Br)o3)cc12	MRP-1 activ 4.7
CC(=O)NC(CC(=O)NC12CC3CC(CC(C3)C1)C2)c1ccccc1 (stereo unspecified)	none (no result: Mac1 fbg enh, MRP reversal, Mac1 fbg inh, Smad3 FoxH1 inh)
O=C(CN1C(=O)/C(=C/c2ccccc2)SC1=S)Nc1ncc(Cc2ccccc2)s1	MRP-1 activ 5.3 (no result: MRP reversal, Smad3 FoxH1 inh)
CN1CCN(CCCN2c3ccccc3Sc3ccc(C(F)(F)F)cc32)CC1	Smad3 FoxH1 inh 70! (no result: Mac1 fbg enh, Phagocytosis inh, Mac1 fbg inh)
CC(=O)O[C@H]1CC[C@@]2(C)C(=CC[C@H]3[C@H]2CC[C@]2(C)[C@@H]4[C@@H](C)[C@]5(CC[C@H](C)CN5)O[C@@H]4C[C@@H]32)C1	none (no result: Mac1 fbg enh, MRP reversal, Phagocytosis inh, Mac1 fbg inh, MRP-1 activ)
COc1cc(C)cc(OC)c1/C=C/C(=O)O	none (no result: Mac1 fbg enh, MRP reversal, Phagocytosis inh, Mac1 fbg inh, MRP-1 activ)
CN=c1scc(-c2cccs2)n1/N=C/c1ccc(O)c(O)c1O	none (no result: MRP reversal, Smad3 FoxH1 inh)
CN1c2ccccc2C(O)=C(C(=S)Nc2ccc(Cl)cc2)S1(=O)=O	Mac1 fbg inh 52 (no result: MRP reversal, Smad3 FoxH1 inh)
c1ccc([C@H](c2cccc3c2ccc2ccccc23)[C@H](c2ccccc2)c2cccc3c2ccc2ccccc23)cc1	none (no result: Mac1 fbg enh, MRP reversal, Phagocytosis inh, Mac1 fbg inh, MRP-1 activ)
Cc1ccc(C2=CC(C)(c3ccc(C)cc3)Nc3nc(C(F)(F)F)nn32)cc1 (stereo unspecified)	MRP-1 activ 6.0 (no result: Mac1 fbg enh, MRP reversal, Mac1 fbg inh, Smad3 FoxH1 inh)
COc1ccc(/C=C/C(=O)NCc2cn(C)nc2C)cc1COc1ccc(Cl)cc1Br	none (no result: MRP reversal, Smad3 FoxH1 inh)
CCOc1ccc(-n2c(-c3ccc(OC)cc3)c[n+]3c2CCCCC3)cc1	Mac1 fbg inh 100 (no result: MRP reversal, Smad3 FoxH1 inh)
Cc1cccc(N2CCN(C(=O)Cc3ccc(Br)cc3)CC2)c1C	MRP-1 activ 7.9
CCOC(=O)c1ccc(Oc2nc(N(C)C)nc(N(C)C)n2)cc1	none
CCn1nc(C)c(NC(=O)/C=C/c2ccc(OC)c(COc3ccc(Cl)cc3Br)c2)c1C	MRP-1 activ 7.2 (no result: Mac1 fbg enh, Phagocytosis inh, Mac1 fbg inh)
COc1cccc(/C=C2/SC(=S)N(CC(=O)Nc3nnc(C)s3)C2=O)c1	MRP-1 activ 8.8 (no result: Mac1 fbg enh, MRP reversal, Phagocytosis inh, Mac1 fbg inh, Smad3 FoxH1 inh)
CC(=O)c1c(N2CCCCC2)nc(=S)n(Cc2ccccc2)c1C	Mac1 fbg inh 52 (no result: MRP reversal, Phagocytosis inh, Smad3 FoxH1 inh)
CCC1SC2=NC(C)=C(C(=O)OC)C(c3ccc(C(=O)OC)cc3)N2C1=O (stereo unspecified)	MRP-1 activ 4.9
COc1cc(/C=C2\SC(=S)N(CC(=O)Nc3cccnc3)C2=O)cc(OC)c1OC	none (no result: MRP reversal, Smad3 FoxH1 inh)
CCCN1C(=O)/C(=N\OCC(=O)NC23CC4CC(CC(C4)C2)C3)c2ccccc21	MRP-1 activ 5.7 (no result: MRP reversal, Smad3 FoxH1 inh)
O=C(Nc1nnc(-c2cccs2)o1)c1cccc(C(F)(F)F)c1	Mac1 fbg inh 72
CCOC(=O)C1=C(Cc2ccc(OC)cc2)C(=O)c2ccccc2C1=O	none
COc1ccc2cc1Oc1ccc(cc1)C[C@H]1c3c(cc(OC)c4c3Oc3cc5c(cc3O4)CCN[C@H]5C2)CCN1C	none (no result: Mac1 fbg enh, MRP reversal, Phagocytosis inh, Mac1 fbg inh, MRP-1 activ)
Cc1c(C(=O)OC2CCC(C)CC2)[nH]c2c1C(=O)CCC2 (stereo unspecified)	MRP-1 activ 5.2
CC1(c2ccc(OCC#N)cc2)C=C(c2ccc(OCC#N)cc2)n2nc(C(F)(F)F)nc2N1 (stereo unspecified)	none (no result: Mac1 fbg enh, MRP reversal, Mac1 fbg inh, Smad3 FoxH1 inh)
Cc1cc(C)n(CCC(=O)N/N=C/c2ccc(O)cc2O)n1	none (no result: MRP reversal, Smad3 FoxH1 inh)
CC(C)c1ccc(NC(=O)COc2nncc3ccccc23)cc1	none (no result: MRP reversal, Smad3 FoxH1 inh)
CCOC(=O)C1=C(Cc2ccc(C)cc2)C(=O)c2ccccc2C1=O	Mac1 fbg inh 90
COc1ccc(OC)c(NC(=O)c2cnc(Nc3ccccc3OC)c3ccccc23)c1	none (no result: Mac1 fbg enh, MRP reversal, Mac1 fbg inh, Smad3 FoxH1 inh)
CCOC(=O)c1ccc(Oc2nc(NC(C)(C)C)nc(N(C)C)n2)cc1	MRP-1 activ 7.0
Cc1ccc(CSCc2nnc(SCC(=O)N3CCN(c4ccccc4)CC3)n2C)cc1	MRP-1 activ 5.0 (no result: MRP reversal, Smad3 FoxH1 inh)
CN=c1scc(C)n1/N=C/c1ccc(O)c(O)c1O	MRP-1 activ 12
Cc1sc2nc(SCC(=O)N3CCN(CCO)CC3)n(-c3ccccc3)c(=O)c2c1C	Phagocytosis inh active
COc1cccc(Nc2ncc(C(=O)O)c3ccccc23)c1	MRP-1 activ 5.1 (no result: Mac1 fbg enh, Phagocytosis inh, Mac1 fbg inh)
COc1ncnc2c1oc1nc(CC(C)C)c3c(c12)CCCC3	MRP-1 activ 7.2
